Screening data deposited in PubChem by several laboratories.
An excerpt weighted towards active compounds, which were near 2.8% of everything screened.
KKLEB cytotox: CF airway cell cytotoxicity counter-screen | KKLEB CF airway cells viability, ATPlite luminescence, overnight; hits give low values; cells stimulated with P. aeruginosa culture filtrate | actives 0.36% (n = 360,000) | activity change (cytotoxicity), % at 5 µM;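 active = corrected activity change at or below -50% at 5 µM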
CF NFkB block: blocks PAF-induced NF-kB reporter in cystic fibrosis cells. KKLEB NF-kB-GFP reporter, GFP fluorescence overnight. inhibition, % at 5 µM. actives 0.86% (n = 360,000);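 active = at least 50% inhibition at 5 µM, scaled per plate between neutral and stimulator controls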;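 note: PAF is a Pseudomonas aeruginosa culture filtrate used as stimulus; plate controls were PAF-stimulated DMSO wells for no effect and unstimulated DMSO wells for full effect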
MITF TRPM1 inh: MITF TRPM1 promoter inhibition in SK-MEL-5 cells. actives 0.83% (n = 330,000). SK-MEL-5 TRPM1 promoter luciferase, 24 h. inhibition, % at 12.5 µM;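 active = mean inhibition across replicates of 60% or more, whatever share of single replicates reaches that level; inconclusive = some that reach 60%, reason not given; inactive = mean inhibition across replicates below 60%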
HIF-2a block: inhibitors of HIF-2a; 786-0 RCC cells HIF-2a reporter, luciferase luminescence, overnight; actives 0.72% (n = 360,000); inhibition, % at 18.8 µM;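 active = inhibition of the luminescence signal of 40% or more relative to plate controls, in a single-dose primary screen at 18.75 µM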
Peg3 prom inh: Peg3 promoter activity inhibition. actives 1.7% (n = 360,000). inhibition, % at 20 µM. HeLa PEG-Prom luciferase reporter, luminescence, overnight;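 active = inhibition of at least 50% at 20 µM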
Shn3 inh set2: reduces Shn3 3'UTR luciferase signal in osteoblasts; Clone20 osteoblast Shn3 3'UTR firefly luciferase, 24 h; inhibition, % at 12.5 µM; actives 0.52% (n = 360,000); AID 588674;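 active = mean inhibition of at least 75% with every replicate also reaching 75%; inconclusive = mean inhibition at least 75% but some replicate below; inactive = mean inhibition below 75%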;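 note: 0% = median of neutral control wells and 100% = pilot-screen positive control compound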
An asterisk follows results filed as active; ? = inconclusive; . = not tested or not shown.

SMILES	KKLEB cytotox	CF NFkB block	MITF TRPM1 inh	HIF-2a block	Peg3 prom inh	Shn3 inh set2
CCOc1ccc(/C=C/C(=O)OC(C)C(=O)NC2CCCCC2C)cc1OC (stereo not given)	13	3	5	12	17	4
CC(=O)N1c2ccc(S(=O)(=O)N3CCCC3C(=O)NCc3ccccc3Cl)cc2CC1C (stereo not given)	25	-32	.	3	12	-12
Cn1c(=O)c(=O)n(C)c2cc(N3CCCC3)c(NS(=O)(=O)c3ccc(Cl)cc3)cc21	5	-2	16	0	1	-2
Cc1nc(Nc2nc(CSc3nc4ccccc4[nH]3)cc(=O)[nH]2)nc2ccccc12	14	31	7	-23	102*	78
COCCCNC(=O)c1ccc2c3c(onc13)-c1ccccc1C2=O	6	10	83*	-142	-135	-44
COc1ccc(Cl)cc1NC(=O)CN(C)C(=O)C12CC3CC(CC(Cl)(C3)C1)C2	4	-10	-8	24	25	17
Cc1c(C)c2cc(Cl)c(OCC(=O)Nc3ccccn3)cc2oc1=O	-3	-14	.	-96	-49	-1
COc1cc(/C=C2\C(=N)N3N=C(S(C)(=O)=O)SC3=NC2=O)ccc1OS(=O)(=O)c1ccc(C)cc1	18	21	-12	2	-2	-4
CN(C)CCNC=C(C(=O)Nc1ccc(Cl)cc1Cl)C(=O)Nc1ccc(Cl)cc1Cl	-15	32	19	4	91*	-19
Cc1cccc(NC(=O)c2nc[nH]c2C(=O)N2CCN(C(=O)OC(C)(C)C)CC2)c1	6	-28	-5	-3	16	-15
CC(Oc1cccc(Br)c1)C(=O)NNC(=O)c1ccccn1 (stereo not given)	-8	-6	82*	2	32	?
Cc1ccc(C(=O)NC2CC3CCCC(C2)N3C(=S)NCc2ccco2)cc1 (stereo not given)	-9	7	1	-2	4	-5
COc1ccc(-n2sc3c(c2=S)-c2cc(OC)ccc2NC3(C)C)cc1	-8	9	4	41*	8	-13
COc1ccccc1-c1nnc2sc(C3CCCCC3)nn12	5	3	0	-3	7	12
CCSc1ccc2c(c1)N(CCCN1CCN(C)CC1)c1ccccc1S2	16	-18	-5	-4	57*	-13
Fc1ccccc1NC(=S)Nn1cnnc1	18	-30	-11	0	-6	-2
CC(=O)N(C1=C(Cl)C(=O)c2ccccc2C1=O)C1CCCCC1	-13	11	86*	82*	105*	7
COc1cc(CNCCO)cc(Cl)c1OCc1ccc(Cl)cc1Cl	-14	13	7	5	105*	11
Cc1c(CN2CCC(C(=O)Nc3cccc(-c4cccc(Cl)c4)c3)CC2)cnn1C	-14	13	-4	16	69*	-24
CCOc1ccc(/C=C2\SC(=S)N(CCCC(=O)NCCCN3CCOCC3)C2=O)cc1	-12	5	57	71*	68*	71
CCN(Cc1ccccc1)S(=O)(=O)c1ccc(C(=O)N(CCCN(C)C)c2nc3cc(OC)ccc3s2)cc1	0	12	63*	-28	-11	9
Cc1cccc(-c2oc3ccc(-c4ccc5c(c4)OCO5)cc3c2/C=C/c2ccc(N)cc2)c1	-7	-8	.	6	-1	-1
CC(C)Oc1ccc(CNC(=O)c2cc(S(=O)(=O)N3CCOCC3)cn2C)cc1	0	-10	-10	7	-5	10
Cc1ccc(N(CC(O)Cn2c3ccccc3c3ccccc32)S(C)(=O)=O)cc1 (stereo not given)	-10	15	12	-26	12	-20
CC(C)CCSc1nc(N)c(C#N)cc1C#N	0	51*	-16	-78	-41	8
Cc1ccc(S(=O)(=O)/N=C2/C=C(Sc3ncn[nH]3)C(=O)c3ccccc32)cc1	-58*	100*	91*	98*	106*	98*
COc1ccc(/C=C2/SC(=S)N(CCC(=O)O)C2=O)cc1	0	10	61*	85*	19	52
CCn1c2ccccc2c2cc(/C=N/n3cnnc3)ccc21	-26	-13	-5	23	38	28
